Assay results from the supplement of paper PMC10849652.
Targets with a hit are over-represented here; the source holds about 8,800 in all. About 0.5% of all pairs of compound and target were hits.

Key:
Experiment in all cases: log2 fold change, soluble protein after heating vs DMSO (PISA); higher = thermal stabilisation; K562 lysate, 10 uM; active = over 0.2 and 3.5 SD of the protein, either way, in both replicates (recomputed)
nilotinib = compound: Cc1cn(-c2cc(NC(=O)c3ccc(C)c(Nc4nccc(-c5cccnc5)n4)c3)cc(C(F)(F)F)c2)cn1 [nilotinib]
Outline: (§1)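 To prepare the extract, K562 pellets were dounce-homogenised in PBS pH 7.4 with 1 mM MgCl2, giving crude material at 1 mg/mL protein. This was treated with 10 μM compound for 30 min, then heated in aliquots for 3 min over 48°C-58°C before pooling and addition of NP-40 to 0.5% at 4°C. Centrifugation at 21,000xg for 90 min left soluble protein in the supernatant, which TMTpro 16plex LC-MS/MS quantified with equalised channel sums. Results are log-two fold changes in thermal stability compared with solvent controls, from duplicates.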

[1] = compound: Cc1nc(Nc2n[nH]c3c2CN(C(=O)N[C@H](CN(C)C)c2ccccc2)C3(C)C)c2sccc2n1
Outline: as §1

dasatinib = compound: Cc1nc(Nc2ncc(C(=O)Nc3c(C)cccc3Cl)s2)cc(N2CCN(CCO)CC2)n1 [dasatinib]
Outline: as §1

[2] = compound: Cc1ncc(-c2ccnc(Nc3ccc(S(C)(=O)=O)cc3)n2)n1C(C)C
Outline: as §1

[3] = compound: Cn1cc(-c2ccc3c(c2)CCN3C(=O)Cc2cccc(C(F)(F)F)c2)c2c(N)ncnc21
Outline: as §1

quisinostat = compound: Cn1cc(CNCC2CCN(c3ncc(C(=O)NO)cn3)CC2)c2ccccc21 [quisinostat]
Outline: as §1

tipifarnib = compound: Cn1cncc1[C@@](N)(c1ccc(Cl)cc1)c1ccc2c(c1)c(-c1cccc(Cl)c1)cc(=O)n2C [tipifarnib]
Outline: as §1

[4] = compound: NC(=O)Nc1cc(-c2cccc(F)c2)sc1C(=O)N[C@H]1CCCNC1
Outline: as §1

[5] = compound: NC(=O)c1cnc(N[C@@H]2CCCC[C@@H]2N)nc1Nc1cccc(-n2nccn2)c1
Outline: as §1

[6] = compound: NC1(c2ccc(-c3nc4ccn5c(=O)[nH]nc5c4cc3-c3ccccc3)cc2)CCC1
Outline: as §1

Measured: log2 fold change

DOK1 (UniProt Q99704)
inactive: nilotinib -0.019 | [1] 0.05 | dasatinib 0.014 | [2] -0.103 | [3] 0.023 | quisinostat -0.032 | tipifarnib 0.048 | [4] 0.07 | [5] -0.055 | [6] 0.018

COTL1 (UniProt Q14019)
inactive: nilotinib 0.021 | [1] 0.003 | dasatinib 0.024 | [2] 0.031 | [3] 0.023 | quisinostat 0.017 | tipifarnib 0.055 | [4] -0.075 | [5] -0.028 | [6] -0.011

DDX20 (UniProt Q9UHI6)
inactive: nilotinib -0.009 | [1] 0.008 | dasatinib -0.054 | [2] 0.003 | [3] 0.058 | quisinostat -0.058 | tipifarnib -0.01 | [4] 0.095 | [5] 0.03 | [6] -0.024

DHRS11 (UniProt Q6UWP2)
inactive: nilotinib 0.058 | [1] 0.017 | dasatinib -0.018 | [2] 0.008 | [3] 0.03 | quisinostat 0.024 | tipifarnib 0.002 | [4] 0.037 | [5] 0.002 | [6] 0

COG2 (UniProt Q14746)
inactive: nilotinib 0.024 | [1] 0.008 | dasatinib -0.024 | [2] 0.096 | [3] -0.002 | quisinostat -0.029 | tipifarnib -0.06 | [4] 0.055 | [5] 0.001 | [6] 0.009

DERA (UniProt Q9Y315)
UniProt Q9Y315, sequence (Q9Y315 whole entry, looked up): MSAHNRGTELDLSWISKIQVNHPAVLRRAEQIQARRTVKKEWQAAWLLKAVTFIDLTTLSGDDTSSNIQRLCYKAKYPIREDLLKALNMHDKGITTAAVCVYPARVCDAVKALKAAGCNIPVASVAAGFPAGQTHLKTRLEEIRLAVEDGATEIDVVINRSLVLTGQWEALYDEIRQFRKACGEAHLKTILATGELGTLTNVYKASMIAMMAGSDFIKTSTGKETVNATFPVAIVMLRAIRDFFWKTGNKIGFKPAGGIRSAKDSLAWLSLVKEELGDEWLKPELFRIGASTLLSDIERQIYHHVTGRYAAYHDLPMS
inactive: nilotinib 0.037 | [1] -0.027 | dasatinib 0.057 | [2] 0.006 | [3] -0.017 | quisinostat -0.008 | tipifarnib 0.08 | [4] -0.017 | [5] -0.021 | [6] 0

DDR1 isoform 5 (UniProt Q08345)
UniProt Q08345, sequence (Q08345 whole entry, looked up): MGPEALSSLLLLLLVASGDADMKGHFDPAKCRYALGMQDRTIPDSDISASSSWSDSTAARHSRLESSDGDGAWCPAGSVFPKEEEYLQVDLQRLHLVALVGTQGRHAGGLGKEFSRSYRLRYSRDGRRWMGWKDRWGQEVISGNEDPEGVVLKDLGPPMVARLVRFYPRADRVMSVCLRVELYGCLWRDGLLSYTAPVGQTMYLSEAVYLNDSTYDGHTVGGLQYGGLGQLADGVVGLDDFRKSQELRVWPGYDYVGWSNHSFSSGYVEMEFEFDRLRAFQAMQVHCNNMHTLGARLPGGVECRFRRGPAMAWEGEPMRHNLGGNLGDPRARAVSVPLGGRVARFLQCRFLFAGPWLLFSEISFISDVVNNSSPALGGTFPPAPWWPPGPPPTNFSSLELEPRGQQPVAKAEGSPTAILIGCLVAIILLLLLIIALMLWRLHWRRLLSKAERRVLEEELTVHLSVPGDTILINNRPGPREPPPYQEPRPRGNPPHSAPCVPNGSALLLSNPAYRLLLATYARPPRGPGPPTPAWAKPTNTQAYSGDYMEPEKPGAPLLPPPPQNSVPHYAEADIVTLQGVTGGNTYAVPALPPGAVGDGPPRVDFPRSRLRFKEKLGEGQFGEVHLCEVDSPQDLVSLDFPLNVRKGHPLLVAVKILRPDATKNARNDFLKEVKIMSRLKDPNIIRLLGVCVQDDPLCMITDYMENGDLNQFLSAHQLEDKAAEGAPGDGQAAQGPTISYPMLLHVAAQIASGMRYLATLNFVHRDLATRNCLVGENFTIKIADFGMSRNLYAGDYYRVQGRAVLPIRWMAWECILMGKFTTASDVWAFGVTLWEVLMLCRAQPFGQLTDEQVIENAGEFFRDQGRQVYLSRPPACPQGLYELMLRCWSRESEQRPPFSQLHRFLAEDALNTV
inactive: nilotinib 0.036 | [1] 0.013 | dasatinib 0.083 | [2] -0.216 | [3] 0.103 | quisinostat 0.045 | tipifarnib -0.012 | [4] -0.054

CIC (UniProt I3L2J0)
inactive: nilotinib 0.045 | [1] 0.024 | dasatinib 0 | [2] 0.001 | [3] 0.006 | quisinostat 0.027 | tipifarnib -0.087 | [4] -0.053 | [5] -0.073 | [6] 0.014

CLASP2 isoform 3 (UniProt O75122)
UniProt O75122, sequence (O75122 whole entry, looked up): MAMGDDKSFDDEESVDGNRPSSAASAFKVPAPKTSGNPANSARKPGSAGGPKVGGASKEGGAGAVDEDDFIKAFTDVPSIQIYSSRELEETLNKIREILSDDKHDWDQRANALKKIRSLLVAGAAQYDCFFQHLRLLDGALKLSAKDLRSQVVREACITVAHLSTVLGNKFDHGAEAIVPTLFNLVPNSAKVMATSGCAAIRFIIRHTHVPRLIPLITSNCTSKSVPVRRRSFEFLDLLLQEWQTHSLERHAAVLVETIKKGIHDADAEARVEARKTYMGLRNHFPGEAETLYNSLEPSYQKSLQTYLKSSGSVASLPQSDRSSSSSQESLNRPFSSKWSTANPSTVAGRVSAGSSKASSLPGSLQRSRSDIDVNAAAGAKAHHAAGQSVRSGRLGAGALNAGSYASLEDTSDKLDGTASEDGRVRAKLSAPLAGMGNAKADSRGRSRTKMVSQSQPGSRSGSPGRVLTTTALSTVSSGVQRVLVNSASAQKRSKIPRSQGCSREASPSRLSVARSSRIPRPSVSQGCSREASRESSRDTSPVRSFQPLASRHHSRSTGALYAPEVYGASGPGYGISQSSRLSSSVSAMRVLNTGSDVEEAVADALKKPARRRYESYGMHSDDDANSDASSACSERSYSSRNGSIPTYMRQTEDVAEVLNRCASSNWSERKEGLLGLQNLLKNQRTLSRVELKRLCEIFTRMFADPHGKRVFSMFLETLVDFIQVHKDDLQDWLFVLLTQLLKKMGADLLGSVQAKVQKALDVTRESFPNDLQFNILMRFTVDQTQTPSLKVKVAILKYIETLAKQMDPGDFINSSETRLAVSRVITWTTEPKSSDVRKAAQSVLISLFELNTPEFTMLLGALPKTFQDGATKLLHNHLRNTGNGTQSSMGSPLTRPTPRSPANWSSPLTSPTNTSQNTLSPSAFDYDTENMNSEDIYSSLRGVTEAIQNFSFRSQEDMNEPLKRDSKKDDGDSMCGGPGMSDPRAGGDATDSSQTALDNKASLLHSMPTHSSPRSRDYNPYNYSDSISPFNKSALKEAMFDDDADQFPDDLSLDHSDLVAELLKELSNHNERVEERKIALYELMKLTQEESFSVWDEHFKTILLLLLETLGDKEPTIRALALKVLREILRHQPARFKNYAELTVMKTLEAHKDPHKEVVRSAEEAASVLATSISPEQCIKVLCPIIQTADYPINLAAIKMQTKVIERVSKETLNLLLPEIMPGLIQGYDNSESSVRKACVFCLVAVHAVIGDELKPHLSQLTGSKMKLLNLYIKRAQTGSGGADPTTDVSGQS
inactive: nilotinib 0.013 | [1] -0.004 | dasatinib -0.024 | [2] 0.02 | [3] 0.021 | quisinostat -0.042 | tipifarnib -0.063 | [4] -0.07 | [5] -0.007 | [6] 0.032

DNAJC24 (UniProt Q6P3W2)
inactive: nilotinib 0 | [1] -0.093 | dasatinib 0.062 | [2] 0.02 | [3] -0.039 | quisinostat -0.042 | tipifarnib 0.063 | [4] 0.054 | [5] -0.041 | [6] -0.015

DOCK7 (UniProt Q96N67)
inactive: nilotinib 0.005 | [1] -0.002 | dasatinib 0.01 | [2] -0.03 | [3] 0.029 | quisinostat -0.039 | tipifarnib -0.01 | [4] 0.048 | [5] 0.036 | [6] -0.062

CNDP2 (UniProt Q96KP4)
inactive: nilotinib 0.039 | [1] -0.023 | dasatinib 0.017 | [2] 0.051 | [3] -0.05 | quisinostat -0.074 | tipifarnib -0.008 | [4] 0.004 | [5] 0.013 | [6] -0.003

CUX1 isoform 3 (UniProt P39880)
UniProt P39880, sequence (P39880 whole entry, looked up): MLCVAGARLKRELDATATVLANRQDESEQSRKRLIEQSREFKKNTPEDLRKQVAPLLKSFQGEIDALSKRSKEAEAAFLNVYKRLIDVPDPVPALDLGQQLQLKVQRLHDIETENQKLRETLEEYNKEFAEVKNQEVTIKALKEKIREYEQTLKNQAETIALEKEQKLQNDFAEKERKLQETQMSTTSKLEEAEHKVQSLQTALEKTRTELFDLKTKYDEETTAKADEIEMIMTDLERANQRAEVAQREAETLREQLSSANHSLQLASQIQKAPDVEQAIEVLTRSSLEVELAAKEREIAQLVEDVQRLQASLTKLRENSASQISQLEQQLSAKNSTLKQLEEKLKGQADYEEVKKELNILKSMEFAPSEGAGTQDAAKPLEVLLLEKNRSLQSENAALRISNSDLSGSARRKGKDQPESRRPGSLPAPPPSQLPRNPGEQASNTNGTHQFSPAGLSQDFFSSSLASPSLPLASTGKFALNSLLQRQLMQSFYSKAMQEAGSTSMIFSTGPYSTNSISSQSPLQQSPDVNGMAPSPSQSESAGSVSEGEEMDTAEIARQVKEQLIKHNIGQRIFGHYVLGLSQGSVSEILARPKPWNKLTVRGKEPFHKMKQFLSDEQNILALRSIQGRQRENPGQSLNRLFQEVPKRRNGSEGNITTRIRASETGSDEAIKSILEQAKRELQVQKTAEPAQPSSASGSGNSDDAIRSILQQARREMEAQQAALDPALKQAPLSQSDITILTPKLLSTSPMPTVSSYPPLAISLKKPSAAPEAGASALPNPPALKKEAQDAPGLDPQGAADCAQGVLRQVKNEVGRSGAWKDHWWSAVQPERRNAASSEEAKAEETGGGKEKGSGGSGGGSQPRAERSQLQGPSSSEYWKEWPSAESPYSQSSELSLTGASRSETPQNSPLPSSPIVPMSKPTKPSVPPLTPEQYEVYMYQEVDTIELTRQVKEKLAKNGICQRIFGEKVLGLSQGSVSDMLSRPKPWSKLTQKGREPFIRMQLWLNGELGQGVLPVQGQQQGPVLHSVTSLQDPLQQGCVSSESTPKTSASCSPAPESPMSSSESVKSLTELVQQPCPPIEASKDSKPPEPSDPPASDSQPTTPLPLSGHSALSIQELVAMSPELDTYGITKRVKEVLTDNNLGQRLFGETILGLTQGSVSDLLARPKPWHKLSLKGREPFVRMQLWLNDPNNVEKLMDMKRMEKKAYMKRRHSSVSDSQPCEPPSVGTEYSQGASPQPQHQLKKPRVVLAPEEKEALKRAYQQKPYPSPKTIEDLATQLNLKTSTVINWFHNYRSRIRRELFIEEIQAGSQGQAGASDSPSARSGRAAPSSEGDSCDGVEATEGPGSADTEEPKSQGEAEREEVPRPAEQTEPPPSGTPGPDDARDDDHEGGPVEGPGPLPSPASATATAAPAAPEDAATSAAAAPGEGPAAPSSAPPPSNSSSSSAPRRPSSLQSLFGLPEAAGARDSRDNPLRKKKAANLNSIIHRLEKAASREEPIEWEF
inactive: nilotinib -0.029 | [1] 0.026 | dasatinib -0.04 | [2] 0.012 | [3] 0.006 | quisinostat -0.02 | tipifarnib -0.057 | [4] 0.006 | [5] 0.03 | [6] -0.015

DEF6 (UniProt Q9H4E7)
inactive: nilotinib -0.058 | [1] 0.046 | dasatinib -0.034 | [2] 0.033 | [3] 0.006 | quisinostat -0.044 | tipifarnib 0.027 | [4] 0.067 | [5] 0.044 | [6] -0.01

CNOT4 isoform 6 (UniProt O95628)
inactive: nilotinib -0.004 | [1] 0.053 | dasatinib 0.034 | [2] 0.057 | [3] 0.013 | quisinostat 0.107 | tipifarnib -0.018 | [4] 0.041 | [5] -0.022 | [6] 0.008

DHCR7 (UniProt Q9UBM7)
inactive: nilotinib -0.013 | [1] 0.016 | dasatinib 0.011 | [2] 0 | [3] 0.013 | quisinostat 0.234 | tipifarnib 0.015 | [4] 0.029 | [5] 0.008 | [6] 0.047

DCTN1 isoform 4 (UniProt Q14203)
inactive: nilotinib 0.304 | [1] -0.331 | dasatinib -0.163 | [2] -0.288 | [3] -0.051 | quisinostat -0.064 | tipifarnib -0.064 | [4] 0.074 | [5] 0.139 | [6] 0.169

CHEK2 (UniProt O96017)
UniProt O96017, sequence (O96017 whole entry, looked up): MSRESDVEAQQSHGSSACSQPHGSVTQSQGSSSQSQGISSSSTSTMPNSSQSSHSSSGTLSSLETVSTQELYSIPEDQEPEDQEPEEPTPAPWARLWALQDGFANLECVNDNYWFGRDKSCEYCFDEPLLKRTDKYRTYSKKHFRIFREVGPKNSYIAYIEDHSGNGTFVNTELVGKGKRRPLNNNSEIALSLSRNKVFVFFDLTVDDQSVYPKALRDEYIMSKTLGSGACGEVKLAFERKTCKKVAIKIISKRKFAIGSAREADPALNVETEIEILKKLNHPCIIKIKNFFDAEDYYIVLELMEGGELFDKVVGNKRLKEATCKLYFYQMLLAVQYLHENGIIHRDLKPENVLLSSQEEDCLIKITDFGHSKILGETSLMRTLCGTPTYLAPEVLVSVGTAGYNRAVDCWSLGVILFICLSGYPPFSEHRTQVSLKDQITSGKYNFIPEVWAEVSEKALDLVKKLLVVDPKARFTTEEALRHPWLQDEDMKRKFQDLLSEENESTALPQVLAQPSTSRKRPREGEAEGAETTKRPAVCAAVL
inactive: nilotinib -0.022 | dasatinib 0.04 | [2] -0.007 | [3] 0.05 | quisinostat -0.057 | tipifarnib 0.023 | [5] 0.013 | [6] 0.035
active: [1] 0.285 | [4] 0.326

COQ9 (UniProt O75208)
inactive: nilotinib 0.021 | [1] 0.03 | dasatinib -0.021 | [2] 0 | [3] -0.007 | quisinostat 0.036 | tipifarnib -0.016 | [4] 0 | [5] 0.002 | [6] -0.018

COMT (UniProt P21964)
inactive: nilotinib -0.007 | [1] -0.029 | dasatinib -0.02 | [2] -0.018 | [3] 0.02 | quisinostat -0.08 | tipifarnib 0.013 | [4] 0.028 | [5] 0.005 | [6] 0.009

CRABP2 (UniProt P29373)
inactive: nilotinib -0.063 | [1] -0.125 | dasatinib 0.076 | [2] -0.066 | [3] 0.006 | quisinostat -0.004 | tipifarnib 0.061 | [4] -0.049 | [5] -0.036 | [6] -0.02

CNIH4 (UniProt Q9P003)
inactive: nilotinib 0.074 | [1] -0.327 | dasatinib 0.132 | [2] -0.12 | [3] 0.063 | quisinostat -0.068 | [4] 0.088 | [5] 0.076 | [6] -0.136
active: tipifarnib -0.515

CHURC1 isoform 2 (UniProt Q8WUH1)
UniProt Q8WUH1, sequence (Q8WUH1 whole entry, looked up): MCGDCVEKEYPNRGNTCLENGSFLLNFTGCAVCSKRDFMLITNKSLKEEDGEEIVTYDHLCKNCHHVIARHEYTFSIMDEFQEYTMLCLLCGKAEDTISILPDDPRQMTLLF
inactive: nilotinib 0.055 | [1] -0.029 | dasatinib 0.016 | [2] -0.09 | [3] -0.001 | quisinostat -0.074 | tipifarnib 0.027 | [4] 0.018 | [5] -0.041 | [6] -0.083

COX20 isoform 2 (UniProt Q5RI15)
inactive: nilotinib 0.051 | [1] -0.023 | dasatinib 0.07 | [2] -0.024 | [3] 0.013 | quisinostat -0.017 | tipifarnib 0.117 | [4] -0.026 | [5] -0.058 | [6] -0.03

CHMP4A isoform 2 (UniProt Q9BY43)
inactive: nilotinib -0.026 | [1] -0.021 | dasatinib 0.039 | [2] 0 | [3] -0.011 | quisinostat -0.145 | tipifarnib 0.017 | [4] -0.029 | [5] -0.02 | [6] -0.009

COG6 (UniProt Q9Y2V7)
inactive: nilotinib 0.004 | [1] 0.038 | dasatinib -0.085 | [2] -0.041 | [3] -0.005 | quisinostat -0.068 | tipifarnib -0.045 | [4] -0.016 | [5] -0.008 | [6] -0.06

CYP24A1 (UniProt Q07973)
inactive: nilotinib 0.036 | [1] -0.029 | dasatinib -0.049 | [2] 0.015 | [3] 0.008 | quisinostat -0.33 | tipifarnib -0.018 | [4] 0.04 | [5] 0.068 | [6] -0.161

COG7 (UniProt P83436)
inactive: nilotinib 0.02 | [1] 0.007 | dasatinib -0.089 | [2] 0.011 | [3] 0.024 | quisinostat 0 | tipifarnib -0.001 | [4] 0.033 | [5] -0.019 | [6] 0.001

DDX39A (UniProt O00148)
inactive: nilotinib -0.002 | [1] 0.02 | dasatinib 0.001 | [2] 0.007 | [3] 0.06 | quisinostat -0.018 | tipifarnib -0.053 | [4] 0.075 | [5] 0.036 | [6] -0.013

CSNK2A2 (UniProt P19784)
UniProt P19784, sequence (P19784 whole entry, looked up): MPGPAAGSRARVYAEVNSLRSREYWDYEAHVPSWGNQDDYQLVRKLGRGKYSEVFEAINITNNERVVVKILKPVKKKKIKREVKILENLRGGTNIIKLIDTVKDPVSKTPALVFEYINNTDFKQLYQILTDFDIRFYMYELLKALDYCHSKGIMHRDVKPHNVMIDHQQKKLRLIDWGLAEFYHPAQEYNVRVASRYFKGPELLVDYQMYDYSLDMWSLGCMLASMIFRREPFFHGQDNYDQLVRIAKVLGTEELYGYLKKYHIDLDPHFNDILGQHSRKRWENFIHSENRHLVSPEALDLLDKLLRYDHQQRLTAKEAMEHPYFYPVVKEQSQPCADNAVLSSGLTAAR
inactive: nilotinib -0.031 | [1] 0.195 | dasatinib -0.039 | [2] 0.254 | [3] -0.004 | quisinostat 0.001 | tipifarnib -0.014 | [4] 0.094 | [5] 0.018 | [6] -0.003
